For 15 compounds, outcome, potentiation and inhibition results are on record in PubChem BioAssay.

In assay [1] the test system is TRPC4 beta (transient receptor potential cation channel C4), mouse. Description: activators of mouse TRPC4 channel, confirmation, cell-based, Fluo4 calcium, HEK293 TRPC4beta/mu-opioid, duplicates, 10 µM (AID 2426;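 active = fluorescence ratio normalized to control raised more than 50% in primary screen plus both repeat runs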). As to conditions: Fluo4 calcium fluorescence, at 10 µM; active compounds read high.
Assay [2] concerns transient receptor potential cation channel C4 beta (TRPC4), mouse. Description: activators of mouse TRPC4 channel, confirmation, cell-based, second round, Fluo4, HEK293 TRPC4beta/mu-opioid, 1 µM (AID 2461;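 active = primary screen active and over 50% activation in each of two duplicate runs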). Particulars: Fluo4 calcium fluorescence, at 1 µM; active compounds read high.
Assay [3] relates to TRPC4 (transient receptor potential cation channel C4 beta), mouse. Put plainly: positive allosteric modulators of mouse TRPC4, confirmation, cell-based, second round, Fluo-4, HEK293 TRPC4beta/mu-opioid, 1 µM (AID 2554;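 active = primary screen hit whose fluorescence ratio, in both repeats, exceeds the weak agonist control mean by 3 SD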). As to conditions: DAMGO EC20, Fluo-4 calcium flux, at 1 µM; active compounds read high.
Assay [4] relates to TRPC4 beta (transient receptor potential cation channel C4), mouse. Put plainly: positive allosteric modulators of mouse TRPC4, confirmation, cell-based, Fluo-4, HEK293 TRPC4beta/mu-opioid (AID 2555;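 active = primary screen hit whose calcium fluorescence ratio, in both repeats, exceeds the weak agonist control mean by 3 SD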). As to conditions: DAMGO EC20, Fluo-4 calcium flux, at 10 µM; active compounds read high.
Assay [5] has as its target Short transient receptor potential channel 4 (Mus musculus) (UniProt Q9QUQ5). Description: inhibitors of mouse TRPC4 channel, confirmation, cell-based, Fluo4, HEK293 TRPC4beta/mu-opioid (AID 2636;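 active = calcium signal cut by more than 3 SD below the full-agonist control yet still positive, in both repeats and the earlier primary screen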). As to conditions: DAMGO, Fluo4 calcium flux, at 10 µM; active compounds read high.
Assay [6] shares this target. Description: inhibitors of mouse TRPC4 channel, confirmation, cell-based, second round, Fluo4, HEK293 TRPC4beta/mu-opioid, 1 µM (AID 2637).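 For inhibition: percent of integrated ratio relative to wells lacking test compound.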 Particulars: Fluo4 calcium flux, DAMGO, at 1 µM; active compounds read high.
The target is the same in assay [7]. Put plainly: mouse TRPC4 channel activators, dose response, cell-based, HEK293 TRPC4/mu-opioid, Fluo-4 calcium (AID 434937;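 active = primary screen activator hit with a dose response curve and TRPC4 channel activation at any tested dose; inactive = no activation, no dose response, or not a primary hit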).
The target is the same in assay [8]. Description: TRPC4 positive allosteric modulators, dose response, cell-based, HEK293 TRPC4/mu-opioid, Fluo-4 calcium, EC20 DAMGO (AID 434941;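 active = earlier screen potentiator hit that boosts the TRPC4 ion channel at some dose, with a dose response; inactive = no potentiation, no dose response, or not a prior hit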;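 note: calcium entry triggered by an EC20 dose of DAMGO at the co-expressed mu-opioid receptor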).
The target is the same in assay [9]. Put plainly: mouse TRPC4 channel inhibitors, dose response, cell-based, HEK293 TRPC4/mu-opioid, Fluo-4 calcium (AID 434942;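 active = primary screen inhibitor hit that blocks the TRPC4 channel at some tested dose, yielding a dose curve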).
Assay [10] addresses Short transient receptor potential channel 6 (Mus musculus) (UniProt Q61143). Description: inhibition of mouse TRPC6 channel, confirmation, selectivity assay for TRPC4 inhibitor project, cell-based, HEK293, membrane potential dye, duplicate (AID 434948;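 active = active in primary screen and both duplicates, each dropping signal beyond three positive-control SD with fluorescence still positive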). As to conditions: HEK293 TRPC6, membrane potential dye fluorescence, at 10 µM, stimulated with maximal-effect acetylcholine; active compounds read high.

For assay [11] the target is unchanged. Put plainly: activation of mouse TRPC6 channel, confirmation, selectivity assay for TRPC4 activator project, cell-based, HEK293, membrane potential dye, duplicate (AID 434950;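 active = membrane potential signal rise above negative control mean plus 3 SD in both duplicates, also active in the earlier TRPC4 screen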). As to conditions: HEK293 TRPC6, membrane potential fluorescence, at 10 µM; active compounds read high.
The target is the same in assay [12]. Description: TRPC6 potentiation by TRPC4 potentiator hits, confirmation, selectivity assay for TRPC4 potentiator project, HEK293 cells, membrane potential dye, duplicate (AID 434952;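 active = compound raising the membrane signal above positive-control mean plus 3 SD in both repeats, and a primary screen hit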). As to conditions: HEK293 TRPC6, membrane potential dye fluorescence, at 10 µM, maximal acetylcholine added after compound; active compounds read high.
Assay [13] deals with Short transient receptor potential channel 4 (Mus musculus) (UniProt Q9QUQ5). Description: calcium flux activators in TRPC4/5HT1a cells, counter-screen for TRPC4 activator project, cell-based, second counter screen, HEK293 TRPC4/5HT1a, Fluo-4 (AID 434977;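 active = calcium signal rise above buffer-control mean plus 5 SD in both duplicates, and also a hit in the primary screen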). Particulars: Fluo-4 calcium flux, at 10 µM; active compounds read high. (In general: Calcium flux is commonly read through the fluorescence of an indicator in the cells.)
Short transient receptor potential channel 4 (Mus musculus), sequence (Q9QUQ5 whole entry, looked up): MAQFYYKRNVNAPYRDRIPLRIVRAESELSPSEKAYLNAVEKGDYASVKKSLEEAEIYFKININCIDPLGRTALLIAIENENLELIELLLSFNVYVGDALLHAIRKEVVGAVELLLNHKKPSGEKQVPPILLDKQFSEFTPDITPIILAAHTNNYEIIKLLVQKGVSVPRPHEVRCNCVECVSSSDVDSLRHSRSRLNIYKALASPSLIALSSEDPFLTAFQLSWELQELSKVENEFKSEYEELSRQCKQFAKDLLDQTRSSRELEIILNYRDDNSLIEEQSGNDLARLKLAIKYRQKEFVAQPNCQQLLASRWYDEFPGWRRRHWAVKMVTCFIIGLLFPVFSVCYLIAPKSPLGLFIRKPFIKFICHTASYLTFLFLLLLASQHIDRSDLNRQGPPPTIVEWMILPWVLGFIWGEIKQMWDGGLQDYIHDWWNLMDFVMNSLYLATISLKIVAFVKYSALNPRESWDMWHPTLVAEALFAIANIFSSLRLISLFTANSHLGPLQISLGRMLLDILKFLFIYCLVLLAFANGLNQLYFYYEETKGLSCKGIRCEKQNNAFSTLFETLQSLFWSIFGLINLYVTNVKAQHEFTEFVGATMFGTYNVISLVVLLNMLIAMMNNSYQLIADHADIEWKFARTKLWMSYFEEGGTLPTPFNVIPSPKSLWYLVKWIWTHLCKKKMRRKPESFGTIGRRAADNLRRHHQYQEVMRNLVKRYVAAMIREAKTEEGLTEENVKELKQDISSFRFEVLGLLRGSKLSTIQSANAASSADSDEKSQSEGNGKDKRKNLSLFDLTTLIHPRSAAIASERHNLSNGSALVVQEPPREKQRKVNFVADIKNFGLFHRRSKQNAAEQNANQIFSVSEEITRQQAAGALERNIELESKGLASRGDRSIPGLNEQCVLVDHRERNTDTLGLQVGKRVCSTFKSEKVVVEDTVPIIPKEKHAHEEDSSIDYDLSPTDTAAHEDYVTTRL

The nature of assay [14]: calcium flux inhibitors in TRPC4/5HT1a cells, confirmation, counter-screen for TRPC4 inhibitor project, cell-based, second counter screen, HEK293 TRPC4/5HT1a, Fluo-4 (AID 434978;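 active = primary screen active whose calcium signal fell more than 3 SD beyond the full-serotonin control mean in both duplicate plates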;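 for outcome: serotonin given first at submaximal then at maximal dose after compound preincubation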). As to conditions: Fluo-4 calcium flux, at 10 µM, serotonin added to trigger calcium flux; active compounds read high.
Assay [15] deals with TRPC4 (mouse), co-expressed with 5HT1a in HEK293. Description: calcium flux potentiators in TRPC4/5HT1a cells, confirmation, counter-screen for TRPC4 potentiator project, cell-based, second counter screen, HEK293 TRPC4/5HT1a, Fluo-4 (AID 434979;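 active = signal rise over 3 SD above mean of control wells given weak agonist, in both repeats and first screen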). Particulars: Fluo-4 calcium flux, at 10 µM, serotonin added at its EC20 dose; active compounds read high.
The nature of assay [16]: calcium flux activation in mu-opioid HEK293 cells, confirmation, counter-screen for TRPC4 activator project, cell-based, HEK293 mu-opioid receptor line (AID 449723;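 active = hit in primary screen, with calcium signal over 5 SD above buffer well mean in both duplicates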;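 note: counter screen cells carry the mu-opioid receptor alone and lack TRPC4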). As to conditions: Fluo-4 calcium fluorescence, at 10 µM; active compounds read high.
Assay [17] can be described thus: calcium flux enhancement in mu-opioid HEK293 cells, confirmation, counter-screen for TRPC4 allosteric potentiator project, cell-based, HEK293 mu-opioid receptor line (AID 449724;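 active = calcium signal rise more than 3 SD above the low-dose agonist control mean, in both duplicate plates and the primary screen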;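 note: HEK293 cells carrying mu-opioid receptor only with no TRPC4 channel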). As to conditions: Fluo-4 calcium flux, at 10 µM, compound added before EC20 DAMGO stimulus; active compounds read high.

For part of these data: Measured potencies and affinities stand elsewhere. Active and inactive are the calls of the source.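 Rule for the calls, unless noted: active = calcium signal ratio cut to more than 3 SD under the fully stimulated control mean yet still positive, in both repeats and the primary screen; inactive = the rest.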

Short transient receptor potential channel 6 (Mus musculus), sequence (Q61143 whole entry, looked up): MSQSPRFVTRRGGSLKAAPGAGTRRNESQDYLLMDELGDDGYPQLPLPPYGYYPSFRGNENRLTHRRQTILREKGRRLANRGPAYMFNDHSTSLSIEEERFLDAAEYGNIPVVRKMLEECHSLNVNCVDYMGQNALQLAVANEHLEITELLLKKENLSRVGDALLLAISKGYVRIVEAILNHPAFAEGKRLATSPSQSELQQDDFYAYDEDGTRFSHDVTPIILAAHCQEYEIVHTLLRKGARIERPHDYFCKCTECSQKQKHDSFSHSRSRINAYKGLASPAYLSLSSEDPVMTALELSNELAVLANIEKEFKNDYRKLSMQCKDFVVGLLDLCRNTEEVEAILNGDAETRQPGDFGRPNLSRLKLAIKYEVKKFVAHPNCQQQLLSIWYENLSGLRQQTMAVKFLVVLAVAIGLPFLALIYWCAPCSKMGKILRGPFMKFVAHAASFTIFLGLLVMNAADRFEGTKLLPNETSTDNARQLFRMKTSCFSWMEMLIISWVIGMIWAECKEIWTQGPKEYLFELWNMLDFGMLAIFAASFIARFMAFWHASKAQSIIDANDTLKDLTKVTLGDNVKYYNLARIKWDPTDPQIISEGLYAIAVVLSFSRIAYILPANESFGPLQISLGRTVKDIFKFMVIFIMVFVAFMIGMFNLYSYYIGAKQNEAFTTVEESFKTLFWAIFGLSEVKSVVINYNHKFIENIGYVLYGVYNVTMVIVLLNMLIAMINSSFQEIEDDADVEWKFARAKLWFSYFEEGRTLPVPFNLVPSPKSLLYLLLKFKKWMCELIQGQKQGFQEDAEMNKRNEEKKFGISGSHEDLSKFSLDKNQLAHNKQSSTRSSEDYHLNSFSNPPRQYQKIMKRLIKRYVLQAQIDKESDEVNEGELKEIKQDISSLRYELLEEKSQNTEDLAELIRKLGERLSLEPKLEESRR

As to `CCn1c2ccc(F)cc2c2nnc(NN)nc21`, the outcome in assay [1], in assay [2], in assay [5], in assay [6], in assay [7] and in assay [8] was inactive. Besides, the outcome in assay [9], in assay [10], in assay [11], in assay [12], in [13] and in [14] was inactive. The result in assay [15], in [16] and in assay [17] was inactive. Moreover, the potentiation in [3] was 27% (active); in assay [4], 73% (active).
The inhibition is the relative decrease from the control value, in per cent. For the compound `O=C(CNc1ccc(Br)cc1)c1ccc(O)cc1`, the result in assay [1], in assay [2], in [3], in assay [4], in assay [6] and in assay [7] was inactive. The outcome in assay [8], in assay [9], in [11], in assay [12], in assay [13] and in assay [14] was inactive. Further, the result in assay [15], in assay [16] and in assay [17] was inactive. The inhibition in assay [5] was 82% (active); in [10], 60.5% (active).
As to `CCOC(=O)Cc1csc(NC(=O)NC2(C(F)(F)F)Oc3cc(Cl)c(Cl)cc3O2)n1`, the result in [1], in assay [2], in assay [3], in assay [4], in assay [7] and in [8] was inactive. Also, the outcome in [9], in assay [10], in assay [11], in assay [12], in assay [13] and in assay [15] was inactive. The result in assay [16] and in assay [17] was inactive. Further, the inhibition in assay [5] was 47% (active); in assay [6], 41% (active); in [14], 39.5% (active).
In the case of `CC(C)(C)NCc1cc(Cl)ccc1OCc1cccs1`, the outcome in [1], in [2], in assay [3], in assay [4], in [5] and in assay [6] was inactive. For the same compound, the result in assay [7], in [8], in assay [9], in [10], in assay [11] and in assay [12] was inactive. Besides, the result in [13], in assay [14], in [15], in assay [16] and in assay [17] was inactive.
Regarding `CCOC(=O)c1cnc2ccc(Cl)cc2c1NCCN(C)C`, the result in assay [1], in [2], in [3], in assay [4], in [5] and in [6] was inactive. In addition, the outcome in [7], in assay [8], in assay [9], in [10], in assay [11] and in assay [12] was inactive. The outcome in assay [13], in assay [14], in assay [15], in assay [16] and in [17] was inactive.
`O=[N+]([O-])c1cc([N+](=O)[O-])c2oc(-c3ccccc3)c(Br)c2c1O`: the outcome in assay [1], in assay [2], in [3], in assay [4], in assay [5] and in [6] was inactive. In addition, the result in assay [7], in [8], in [9], in assay [10], in assay [11] and in assay [12] was inactive. The result in assay [13], in assay [14], in [15], in [16] and in [17] was inactive.
As to `Cc1cc(C)nc(NNS(=O)(=O)c2ccc(F)c(Cl)c2)n1`, the outcome in [1], in assay [2], in [3], in assay [4], in [5] and in assay [6] was inactive. Further, the result in assay [7], in assay [8], in assay [9], in assay [10], in [11] and in [12] was inactive. For the same compound, the result in assay [13], in assay [14], in assay [16] and in assay [17] was inactive. For the same compound, the potentiation in assay [15] is 6.83% (active).
On to `CC(C)CCOc1ccc(C(=O)NCC(c2ccco2)N(C)C)cc1` (stereo not given), for which the outcome in assay [1], in assay [2], in [3], in assay [4], in assay [6] and in [7] was inactive. In addition, the outcome in assay [8], in [9], in assay [10], in assay [11], in assay [12] and in assay [13] was inactive. Also, the outcome in assay [14], in [15], in [16] and in [17] was inactive. In assay [5], the inhibition is 89% (active).
For the compound `CCOc1nc(C)cc(C)c1S(=O)(=O)c1cccc(C)c1`, the result in [1], in [2], in assay [3], in [4], in assay [5] and in [6] was inactive. Moreover, the outcome in [7], in assay [8], in assay [9], in [10], in assay [11] and in assay [12] was inactive. The outcome in assay [13], in [14], in assay [15], in assay [16] and in assay [17] was inactive.
Take `NS(=O)(=O)c1ccc(CCNCc2cc(Br)ccc2OCc2ccccc2)cc1`: the result in assay [1], in assay [2], in assay [3], in assay [4], in [5] and in assay [6] was inactive. Besides, the outcome in [7], in [8], in assay [9], in [10], in [11] and in assay [12] was inactive. Also, the result in assay [13], in assay [14], in [15], in assay [16] and in [17] was inactive.
With `COC(=O)[C@@]12CCCCN1[C@H](c1ccc(-c3ccccc3)cc1)[C@@H]1C(=O)N(C)C(=O)[C@@H]12`, the result in assay [1], in assay [2], in assay [3], in assay [4], in [5] and in [6] was inactive. Moreover, the outcome in assay [7], in [8], in assay [9], in assay [10], in assay [11] and in [12] was inactive. Further, the outcome in [13], in assay [14], in [16] and in assay [17] was inactive. Also, in assay [15], the potentiation was 20.4% (active).
With `COc1ccc(C(=O)/C=C/C(=O)N(CC(=O)NC2CCCCC2)CC2CCCO2)c(O)c1` (stereo not given), the outcome in assay [1], in assay [2], in assay [3], in assay [4], in [5] and in [6] was inactive. For the same compound, the outcome in assay [7], in assay [8], in [9], in [10], in assay [11] and in [12] was inactive. Moreover, the outcome in assay [13], in assay [14], in assay [15], in assay [16] and in assay [17] was inactive.
In the case of `O=[N+]([O-])c1cc(Cl)cc(/C=N/NC(=S)Nc2ccc(S(=O)(=O)N3CCOCC3)cc2)c1O`, the result in assay [1], in [2], in assay [3], in assay [5], in assay [6] and in [7] was inactive. Further, the result in [8], in assay [9], in assay [10], in [11], in assay [12] and in assay [13] was inactive. In addition, the result in assay [14], in [16] and in assay [17] was inactive. The figures for the potentiation in assay [4] and in assay [15] were 15% (active) and 10.1% (active), respectively.
For the compound `CCN1C2=NCCCN2c2cc(C)c(C)cc21`, the result in [1], in assay [2], in [3], in assay [4], in assay [5] and in assay [6] was inactive. Moreover, the outcome in assay [7], in [8], in [9], in assay [10], in [11] and in [12] was inactive. In addition, the outcome in assay [13], in assay [14], in [15], in [16] and in assay [17] was inactive.
`CCOC(=O)C1NN=C(C(=O)c2ccccc2)C1c1ccc(Cl)cc1` (stereo not given): the result in assay [1], in assay [2], in assay [3], in assay [4], in assay [5] and in assay [6] was inactive. The outcome in assay [7], in [8], in assay [9], in [10], in assay [11] and in assay [12] was inactive. Moreover, the outcome in [13], in assay [14], in [15], in [16] and in assay [17] was inactive.
